In experiment [1] the target is Nuclear receptor subfamily 1 group I member 2 (Homo sapiens) (UniProt O75469). Description: Human pregnane X receptor (PXR) small molecule agonists, qHTS assay (AID 1346982). Also: nearly all actives have a fitted effect of over 35% in size. Also: potency is read from the fitted curve at half-maximal effect. Put shortly: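 Agonist mode: luminescence from ONE-Glo after 24 h compound exposure at 37C in HepG2 cells carrying hPXR-responsive CYP3A4 luciferase, plated in charcoal-stripped serum medium 5 h beforehand.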
(In general: In qHTS, concentration-response curves come from the screen itself.)

Experiment [2] has as its target Cytochrome P450 2D6 (Homo sapiens) (UniProt P10635). Description: Cytochrome P450 Family 2 Subfamily D Member 6 (CYP2D6) small molecule antagonists: luciferase reporter qHTS assay (AID 1671196). Also: nearly all actives have a fitted effect of over 50% in size. Also: potency is read from the fitted curve at half-maximal effect. As to activity change, negative = inhibition: series mostly up to about 120 µM. The method in brief: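 CYP2D6 activity was followed as luminescence from its luciferin product after a 1 h NADPH-driven reaction at room temperature. Enzyme-substrate mix and compound were pre-incubated for 10 min, and the signal was read 20 min after adding detection reagent.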
For orientation: Reporter assays use an easily measured gene product as a stand-in for the process of interest.

Experiment [3] deals with Cytochrome P450 2C9 (Homo sapiens) (UniProt P11712). Briefly: Cytochrome P450 Family 2 Subfamily C Member 9 (CYP2C9) small molecule antagonists: luciferase reporter qHTS assay (AID 1671198). Also: nearly all actives have a fitted effect of over 50% in size. Also: potency is read from the fitted curve at half-maximal effect. As to activity change, negative = inhibition: series mostly up to about 120 µM. Put shortly: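 Enzyme-substrate mix preincubated with compound 10 min at room temperature; reaction started with NADPH regeneration solution, 1 h 37C. Luminescent luciferin product read after 20 min detection reagent.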

Experiment [4] deals with Cytochrome P450 1A2 (Homo sapiens) (UniProt P05177). Description: Cytochrome P450 Family 1 Subfamily A Member 2 (CYP1A2) small molecule antagonists: luciferase reporter qHTS assay (AID 1671199). Also: nearly all actives have a fitted effect of over 50% in size. Also: potency is read from the fitted curve at half-maximal effect. As to activity change, negative = inhibition: series mostly up to about 120 µM. The method in brief:
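Luminescence from luciferin formed by CYP1A2 from a proluciferin substrate, read 20 min after detection reagent. Compound was pre-incubated 10 min with enzyme-substrate, and reaction started with NADPH regeneration solution for 1 h at room temperature; furafylline control.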

Experiment [5] has as its target Voltage-gated inwardly rectifying potassium channel KCNH2 (Homo sapiens) (UniProt Q12809). Description: Human Ether-a-go-go-Related Gene (hERG) channel small molecule antagonists: fluorescence cell-based qHTS assay (AID 1671200).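 Also: hERG-expressing U2OS cells given a thallium stimulus after FluxOR II dye loading; series mostly up to about 77 µM; nearly all actives have a fitted effect of over 50% in size.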 The method in brief: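 Fluorescence at 540 nm emission (480 nm excitation) was recorded kinetically for 2 min at 1-second intervals once the thallium-containing stimulus reached cells previously loaded with FluxOR II dye.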
(In general: The hERG channel carries a current that helps repolarise heart muscle cells.)

Experiment [6] addresses Cytochrome P450 3A4 (Homo sapiens) (UniProt P08684). Description: Cytochrome P450 Family 3 Subfamily A Member 4 (CYP3A4) small molecule antagonists: luciferase reporter qHTS assay (AID 1671201). Also: nearly all actives have a fitted effect of over 50% in size. Also: potency is read from the fitted curve at half-maximal effect. As to activity change, negative = inhibition: series mostly up to about 120 µM. The method in brief:
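qHTS, 1536-well. CYP3A4 + proluciferin substrate, cpd 10 min RT → NADPH regen 1 h RT → detection reagent 20 min → luminescence (RLU). Ketoconazole positive control.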

The target of experiment [7] is Cytochrome P450 2C19 (Homo sapiens) (UniProt P33261). Briefly: Cytochrome P450 Family 2 Subfamily C Member 19 (CYP2C19) small molecule antagonists: luciferase reporter qHTS assay (AID 1671197). Also: nearly all actives have a fitted effect of over 65% in size. Also: potency is read from the fitted curve at half-maximal effect. As to activity change, negative = inhibition: series mostly up to about 120 µM. Put shortly:
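Compounds were tested on CYP2C19 activity via proluciferin conversion to luciferin. The 37C, 1 h reaction followed NADPH addition; detection reagent stopped it.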

Experiment [8] concerns the target Nuclear receptor subfamily 1 group I member 2 (Rattus norvegicus) (UniProt Q9R1A7). Description: Rat pregnane X receptor (rPXR) activation by small molecules, qHTS assay (AID 1346983). Also: nearly all actives have a fitted effect of over 20% in size. The following applies: rPXR luciferase reporter cells, One-Glo luminescence, 24 h; max activation: stronger effect = higher value. Put shortly: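 Luminescent readout (One-Glo luciferase, 30 min room temperature) followed 24 hr compound treatment at 37 C of rPXR cells plated 2,000 per well and preincubated 5hr; qHTS format with compounds delivered in DMSO.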

Experiment [9] deals with Nuclear receptor subfamily 1 group I member 2 (Homo sapiens) (UniProt O75469). Description: CYP3A4 induction through human pregnane X receptor (PXR) by small molecules, qHTS assay (AID 1346984). Also: nearly all actives have a fitted effect of over 40% in size. Put shortly: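 Read-out is luminescence after One-Glo addition, following a 3 hr, 37C incubation with Luciferin-IPA CYP3A4 substrate (3uM final). Before that, compounds were on DPX-2 cells (HepG2 co-transfected with PXR element plus CYP3A4-promoter luciferase) for 24 hr at 37C.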

Experiment [10] has the same target. Briefly: Human pregnane X receptor (PXR) activation by small molecules, qHTS assay (AID 1346985). Also: nearly all actives have a fitted effect of over 40% in size. The method in brief: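 DPX-2 cells (HepG2 co-transfected with a PXR response element and a CYP3A4-promoter luciferase construct) were seeded at 2,000 per well, rested 5 hr at 37C, then exposed to DMSO-dissolved compounds for 24 hr. Activation was read as luciferase luminescence.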

Results filed as inconclusive are left out. A number with no mark means an inactive call. The source made the active and inactive calls. Calls follow the shape of the dose curve; as a rule, active = well fitted curve in the direction sought with a large enough effect in the repeat runs; inconclusive = weak or mixed curves; inactive = no such curve, though single readings can be large; an effect the other way counts as inactive or inconclusive.
% is scaled to controls: 0 for no effect and ±100 for the full control effect.

Nuclear receptor subfamily 1 group I member 2 (Homo sapiens), sequence (O75469 whole entry, looked up): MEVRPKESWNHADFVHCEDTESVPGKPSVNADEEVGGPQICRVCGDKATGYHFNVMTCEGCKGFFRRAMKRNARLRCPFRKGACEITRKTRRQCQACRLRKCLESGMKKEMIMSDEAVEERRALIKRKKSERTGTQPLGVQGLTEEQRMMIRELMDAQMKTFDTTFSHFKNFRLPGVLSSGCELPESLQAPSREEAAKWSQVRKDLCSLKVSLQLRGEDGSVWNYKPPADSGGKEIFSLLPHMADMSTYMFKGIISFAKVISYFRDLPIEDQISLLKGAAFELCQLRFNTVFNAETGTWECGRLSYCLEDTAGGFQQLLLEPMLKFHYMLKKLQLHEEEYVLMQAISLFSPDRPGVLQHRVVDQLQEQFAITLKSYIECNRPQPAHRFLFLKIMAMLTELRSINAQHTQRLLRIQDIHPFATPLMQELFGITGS
Cytochrome P450 2C19 (Homo sapiens), sequence (P33261 whole entry, looked up): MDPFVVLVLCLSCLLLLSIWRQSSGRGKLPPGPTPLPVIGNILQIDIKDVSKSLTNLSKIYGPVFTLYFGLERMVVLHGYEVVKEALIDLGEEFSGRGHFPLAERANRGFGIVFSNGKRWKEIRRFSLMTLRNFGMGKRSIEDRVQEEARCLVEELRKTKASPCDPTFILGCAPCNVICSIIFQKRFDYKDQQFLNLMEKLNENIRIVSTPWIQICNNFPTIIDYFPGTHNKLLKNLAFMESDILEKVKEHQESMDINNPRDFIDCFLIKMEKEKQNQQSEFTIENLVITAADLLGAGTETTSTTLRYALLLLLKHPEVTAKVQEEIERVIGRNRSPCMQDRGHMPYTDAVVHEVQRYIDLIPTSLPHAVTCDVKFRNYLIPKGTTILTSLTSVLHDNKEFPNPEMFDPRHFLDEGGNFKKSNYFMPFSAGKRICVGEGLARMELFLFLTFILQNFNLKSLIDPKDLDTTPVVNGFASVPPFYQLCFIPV
Cytochrome P450 3A4 (Homo sapiens), sequence (P08684 whole entry, looked up): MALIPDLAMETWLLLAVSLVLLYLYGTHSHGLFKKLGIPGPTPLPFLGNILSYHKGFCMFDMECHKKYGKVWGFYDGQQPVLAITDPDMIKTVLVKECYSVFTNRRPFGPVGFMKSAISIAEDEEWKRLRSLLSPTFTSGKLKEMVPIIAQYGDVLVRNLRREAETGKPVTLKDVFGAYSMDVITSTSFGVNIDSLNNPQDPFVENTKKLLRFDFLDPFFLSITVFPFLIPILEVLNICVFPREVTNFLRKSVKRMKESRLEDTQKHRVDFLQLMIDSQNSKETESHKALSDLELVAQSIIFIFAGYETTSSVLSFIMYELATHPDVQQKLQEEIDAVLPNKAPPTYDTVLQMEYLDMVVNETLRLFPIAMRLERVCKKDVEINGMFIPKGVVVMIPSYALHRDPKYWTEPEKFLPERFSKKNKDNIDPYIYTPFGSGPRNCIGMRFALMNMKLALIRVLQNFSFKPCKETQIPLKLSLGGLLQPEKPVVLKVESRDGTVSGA
Cytochrome P450 2D6 (Homo sapiens), sequence (P10635 whole entry, looked up): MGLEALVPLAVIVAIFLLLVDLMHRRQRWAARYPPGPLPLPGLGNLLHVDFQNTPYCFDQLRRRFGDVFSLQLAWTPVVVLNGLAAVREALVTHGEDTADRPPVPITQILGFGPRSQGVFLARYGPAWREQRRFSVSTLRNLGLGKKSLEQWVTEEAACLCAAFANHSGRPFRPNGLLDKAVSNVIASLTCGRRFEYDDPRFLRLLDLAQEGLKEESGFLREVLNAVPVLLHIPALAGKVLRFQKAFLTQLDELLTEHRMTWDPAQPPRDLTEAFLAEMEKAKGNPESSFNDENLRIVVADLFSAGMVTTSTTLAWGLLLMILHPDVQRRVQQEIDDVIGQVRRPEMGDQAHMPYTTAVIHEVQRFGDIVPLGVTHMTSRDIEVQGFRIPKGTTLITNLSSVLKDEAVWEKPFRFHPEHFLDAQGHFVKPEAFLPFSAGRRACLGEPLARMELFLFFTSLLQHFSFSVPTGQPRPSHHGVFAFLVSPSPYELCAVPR
Cytochrome P450 2C9 (Homo sapiens), sequence (P11712 whole entry, looked up): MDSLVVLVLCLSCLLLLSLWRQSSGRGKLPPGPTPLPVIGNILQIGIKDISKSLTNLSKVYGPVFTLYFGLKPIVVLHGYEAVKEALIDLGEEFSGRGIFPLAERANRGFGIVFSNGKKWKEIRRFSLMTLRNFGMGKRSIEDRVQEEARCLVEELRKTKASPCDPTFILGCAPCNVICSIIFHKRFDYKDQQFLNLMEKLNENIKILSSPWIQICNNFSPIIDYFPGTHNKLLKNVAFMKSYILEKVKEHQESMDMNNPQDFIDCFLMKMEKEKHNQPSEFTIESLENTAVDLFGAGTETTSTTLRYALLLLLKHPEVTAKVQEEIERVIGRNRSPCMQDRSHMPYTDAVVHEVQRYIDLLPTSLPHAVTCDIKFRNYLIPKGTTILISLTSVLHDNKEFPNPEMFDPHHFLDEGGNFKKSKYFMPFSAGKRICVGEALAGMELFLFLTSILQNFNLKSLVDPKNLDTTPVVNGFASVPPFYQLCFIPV
Voltage-gated inwardly rectifying potassium channel KCNH2 (Homo sapiens), sequence (Q12809 whole entry, looked up): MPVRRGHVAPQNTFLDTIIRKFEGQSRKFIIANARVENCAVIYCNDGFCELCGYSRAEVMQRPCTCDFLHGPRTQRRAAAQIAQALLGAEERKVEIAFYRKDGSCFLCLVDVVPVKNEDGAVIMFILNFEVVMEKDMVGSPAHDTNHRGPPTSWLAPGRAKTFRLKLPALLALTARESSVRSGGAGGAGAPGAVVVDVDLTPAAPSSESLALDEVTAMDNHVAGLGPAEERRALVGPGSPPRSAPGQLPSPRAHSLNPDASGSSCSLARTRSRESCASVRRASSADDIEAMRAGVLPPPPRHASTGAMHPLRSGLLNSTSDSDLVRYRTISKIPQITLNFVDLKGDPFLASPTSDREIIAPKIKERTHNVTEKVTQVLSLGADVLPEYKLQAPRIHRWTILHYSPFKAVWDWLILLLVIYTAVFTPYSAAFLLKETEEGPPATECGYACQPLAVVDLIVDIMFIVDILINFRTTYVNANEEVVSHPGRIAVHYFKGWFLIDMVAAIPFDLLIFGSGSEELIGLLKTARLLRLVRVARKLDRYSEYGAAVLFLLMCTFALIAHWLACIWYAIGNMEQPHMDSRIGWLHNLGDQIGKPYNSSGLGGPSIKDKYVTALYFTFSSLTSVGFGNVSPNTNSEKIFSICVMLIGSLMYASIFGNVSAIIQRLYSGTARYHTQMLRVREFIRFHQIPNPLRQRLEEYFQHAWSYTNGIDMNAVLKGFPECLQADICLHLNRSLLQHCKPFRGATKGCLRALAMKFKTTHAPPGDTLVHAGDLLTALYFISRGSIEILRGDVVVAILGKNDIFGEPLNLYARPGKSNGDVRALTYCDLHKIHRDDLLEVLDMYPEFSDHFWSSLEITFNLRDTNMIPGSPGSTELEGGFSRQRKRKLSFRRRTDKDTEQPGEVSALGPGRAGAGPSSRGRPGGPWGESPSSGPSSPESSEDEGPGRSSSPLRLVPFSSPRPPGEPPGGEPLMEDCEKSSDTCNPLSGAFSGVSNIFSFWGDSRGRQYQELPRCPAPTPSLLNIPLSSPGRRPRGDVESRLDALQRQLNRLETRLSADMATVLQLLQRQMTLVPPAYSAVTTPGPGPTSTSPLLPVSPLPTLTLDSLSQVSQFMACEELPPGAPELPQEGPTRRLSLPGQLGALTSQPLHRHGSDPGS
Cytochrome P450 1A2 (Homo sapiens), sequence (P05177 whole entry, looked up): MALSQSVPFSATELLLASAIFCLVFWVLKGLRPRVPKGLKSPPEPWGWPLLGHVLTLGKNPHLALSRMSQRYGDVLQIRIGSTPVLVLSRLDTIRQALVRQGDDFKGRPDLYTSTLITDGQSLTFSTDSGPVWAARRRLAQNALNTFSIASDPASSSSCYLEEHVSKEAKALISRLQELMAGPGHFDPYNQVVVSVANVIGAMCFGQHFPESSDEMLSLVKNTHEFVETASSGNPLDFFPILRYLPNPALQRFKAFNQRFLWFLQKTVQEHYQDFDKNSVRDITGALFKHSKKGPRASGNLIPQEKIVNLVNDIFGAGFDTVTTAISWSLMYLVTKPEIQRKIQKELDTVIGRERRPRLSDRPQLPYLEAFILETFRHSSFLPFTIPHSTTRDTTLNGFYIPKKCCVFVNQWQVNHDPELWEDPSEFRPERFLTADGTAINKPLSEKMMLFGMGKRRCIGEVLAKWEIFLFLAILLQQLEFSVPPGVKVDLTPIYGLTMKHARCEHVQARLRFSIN
Nuclear receptor subfamily 1 group I member 2 (Rattus norvegicus), sequence (Q9R1A7 whole entry, looked up): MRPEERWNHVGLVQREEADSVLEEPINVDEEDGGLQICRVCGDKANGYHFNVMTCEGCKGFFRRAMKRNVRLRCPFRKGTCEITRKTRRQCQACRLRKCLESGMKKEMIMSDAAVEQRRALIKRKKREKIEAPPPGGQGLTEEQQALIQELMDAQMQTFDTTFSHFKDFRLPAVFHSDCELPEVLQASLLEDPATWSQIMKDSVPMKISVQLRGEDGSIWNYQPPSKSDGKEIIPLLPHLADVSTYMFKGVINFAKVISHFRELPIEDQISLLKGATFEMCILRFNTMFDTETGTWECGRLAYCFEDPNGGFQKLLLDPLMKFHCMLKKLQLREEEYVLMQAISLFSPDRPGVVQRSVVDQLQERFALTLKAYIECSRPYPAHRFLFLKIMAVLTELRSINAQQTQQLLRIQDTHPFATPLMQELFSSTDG

For the compound `CCC(C)N` (configuration not stated), the Potency entry in experiment [1], in [2], in experiment [3], in experiment [4], in [5] and in [6] was “inactive” each time.
`C1=C\CC/C=C\CC/1`: the Potency entry in experiment [1], in experiment [2], in experiment [3], in [4] and in experiment [6] was “inactive” each time.
With `O=C1CC[C@H](C(=O)N2CCCCC2)N1`, the Potency entry in [1], in experiment [2], in experiment [3], in experiment [4], in experiment [5] and in experiment [6] was “inactive” in each case.
With `O=S(=O)(O)SSS(=O)(=O)O`, the Potency entry in experiment [1], in experiment [2] and in experiment [6] was “inactive” in each case. Besides, the Potency in experiment [3] is 71 µM (active); in experiment [4], 44.8 µM (active).
As to `C[C@H](CCC(=O)NCC(=O)O)[C@H]1CC[C@H]2[C@@H]3[C@H](O)C[C@@H]4C[C@H](O)CC[C@]4(C)[C@H]3C[C@H](O)[C@]12C`, the Potency result in experiment [1], in experiment [2], in experiment [4], in experiment [5] and in experiment [6] was “inactive” each time.
Consider `Cc1cc(C)cc([N+](=O)[O-])c1`, for which the Potency entry in experiment [1], in [2], in [3], in experiment [4] and in [6] was “inactive” throughout.
Consider `CC(C)c1ccccc1O`, for which the Potency result in experiment [1], in [2], in [5] and in experiment [6] was “inactive” throughout.
For `C=C(C)C(=O)OCCCCCCOC(=O)C(=C)C`, the Potency result in experiment [1], in experiment [2], in experiment [5] and in experiment [6] was “inactive” throughout. The Potency in experiment [3] was 35.6 µM (active); in experiment [4], 39.9 µM (active).
As to `C=C(C)C(=O)OC`, the Potency entry in experiment [1], in experiment [2], in [3], in experiment [4] and in experiment [6] was “inactive” in each case.
Regarding `CCOC(=O)C(=O)c1csc(NC=O)n1`, the Potency entry in [1], in experiment [7], in [3], in [5] and in [6] was “inactive” each time. For the same compound, the Potency in experiment [4] was 19.5 µM (active).
`CCCCCCCCCCCCCCCCI`: the activation in [1] is 0.718% [at 19 µM]. The activity change, negative = inhibition in experiment [2] was -2.1% [at 23.6 µM]; in experiment [3], -1.09% [at 23.6 µM]; in experiment [4] it was -13.6% [at 23.6 µM]; in [5] it was 0.683% [at 15.8 µM]; in [6], -0.102% [at 23.6 µM].
For the compound `CC(C)CCO`, the Potency result in [1], in experiment [2], in experiment [3], in [4] and in [6] was “inactive” each time.
Take `CC1CCC(C(C)(C)S)C(=O)C1` (configuration not stated): the Potency was 61.1 µM (active) in experiment [1], 79.6 µM (active) in experiment [7] and 39.9 µM (active) in [3]. Moreover, the Potency result in [4] and in experiment [5] was “inactive” throughout.
On to `C[Si]1(C)N[Si](C)(C)N[Si](C)(C)N1`, for which the Potency entry in experiment [1], in [2] and in [5] was “inactive” in each case. Besides, the figures for the Potency in experiment [3] and in [6] were 63.3 µM (active) and 6.33 µM (active), respectively.
`CCOC(=O)CCc1ccccc1`: the Potency entry in experiment [1], in [2], in experiment [3], in [5] and in experiment [6] was “inactive” throughout.
For `Oc1ccccc1Cc1ccccc1O`, the Potency in [1] is 61.1 µM (active); in [7] it was 10 µM (active); in experiment [3], 39.9 µM (active).
As to `CCCCC(CC)CNC(=O)CC(C)OC(=O)CCC(=O)O` (configuration not stated), the Potency entry in experiment [1], in experiment [4] and in experiment [5] was “inactive” each time. The Potency in experiment [2] was 17.4 µM (active).
In the case of `CCCCC(CC)C(=O)OC(C)C` (configuration not stated), the Potency result in experiment [1], in experiment [2], in experiment [3], in [4], in experiment [5] and in experiment [6] was “inactive” throughout.
Regarding `O=C(O)c1c(Cl)ccc(Cl)c1Cl`, the Potency entry in [1], in experiment [2], in [4], in [5] and in experiment [6] was “inactive” each time.
Turning to `CN[C@@H]1[C@@H](O)[C@@H](O[C@@H]2[C@H](O)[C@H](O[C@H]3OC(CN)=CC[C@H]3N)[C@@H](N)C[C@H]2N)OCC1(C)O` (some centres not stated), the Potency result in experiment [5] is “inactive”.
Take `C=CC(C)(O)CC/C=C(\C)CC` (configuration not stated): the Potency result in experiment [2] and in experiment [5] was “inactive” throughout. Also, the values for the Potency in experiment [7] and in experiment [6] were 40 µM (active) and 22.5 µM (active), respectively.
Consider `F[Si-2](F)(F)(F)(F)F`, for which the max activation in experiment [8] is -2.73%. Besides, the compound was called inactive in [9]. Moreover, the Potency result in experiment [10], in experiment [2], in experiment [7], in experiment [3], in experiment [4] and in experiment [5] was “inactive” in each case. Moreover, in experiment [6], the Potency entry is “inactive”.
As for `CCN(CCC#N)c1ccccc1`, the Potency result in experiment [1], in experiment [5] and in [6] was “inactive” in each case. For the same compound, the values for the Potency in [7] and in [4] were 8.94 µM (active) and 31.7 µM (active), respectively.
Take `CC(C)(c1ccc(Oc2ccc3c(c2)C(=O)OC3=O)cc1)c1ccc(Oc2ccc3c(c2)C(=O)OC3=O)cc1`: the figures for the Potency in experiment [2] and in [4] were 39.7 µM (active) and 70.6 µM (active), respectively. Moreover, the Potency entry in [7], in experiment [3], in experiment [5] and in experiment [6] was “inactive” each time.
With `C=CCOCC(CO)(COCC=C)COCC=C`, the Potency result in experiment [2] is “inactive”. Moreover, the Potency in experiment [7] is 0.717 µM (active); in [3], 7.17 µM (active); in [4], 25.5 µM (active); in [6], 10.1 µM (active).

The values above are taken from PubChem BioAssay (Tox21).
